Experimental data from the supplement of paper PMC11732987, “Enantioselective OTUD7B fragment discovery through chemoproteomics screening and high-throughput optimisation” (Communications Chemistry, 2025).

What was measured:
Assay in all cases: log2 ratio of Biotin-Ahx-Ub-VS probe labelling (fragment/DMSO); higher = less target engagement (more negative = stronger competition), active = hit call of the paper (q ≤ 0.05, log2 ratio ≤ -1)
Conditions in all cases: compound concentration: 200 uM; treatment time: 3 h
ALG13 = target: T1, ALG13 (UniProt Q9NP73)
T1 sequence (whole entry): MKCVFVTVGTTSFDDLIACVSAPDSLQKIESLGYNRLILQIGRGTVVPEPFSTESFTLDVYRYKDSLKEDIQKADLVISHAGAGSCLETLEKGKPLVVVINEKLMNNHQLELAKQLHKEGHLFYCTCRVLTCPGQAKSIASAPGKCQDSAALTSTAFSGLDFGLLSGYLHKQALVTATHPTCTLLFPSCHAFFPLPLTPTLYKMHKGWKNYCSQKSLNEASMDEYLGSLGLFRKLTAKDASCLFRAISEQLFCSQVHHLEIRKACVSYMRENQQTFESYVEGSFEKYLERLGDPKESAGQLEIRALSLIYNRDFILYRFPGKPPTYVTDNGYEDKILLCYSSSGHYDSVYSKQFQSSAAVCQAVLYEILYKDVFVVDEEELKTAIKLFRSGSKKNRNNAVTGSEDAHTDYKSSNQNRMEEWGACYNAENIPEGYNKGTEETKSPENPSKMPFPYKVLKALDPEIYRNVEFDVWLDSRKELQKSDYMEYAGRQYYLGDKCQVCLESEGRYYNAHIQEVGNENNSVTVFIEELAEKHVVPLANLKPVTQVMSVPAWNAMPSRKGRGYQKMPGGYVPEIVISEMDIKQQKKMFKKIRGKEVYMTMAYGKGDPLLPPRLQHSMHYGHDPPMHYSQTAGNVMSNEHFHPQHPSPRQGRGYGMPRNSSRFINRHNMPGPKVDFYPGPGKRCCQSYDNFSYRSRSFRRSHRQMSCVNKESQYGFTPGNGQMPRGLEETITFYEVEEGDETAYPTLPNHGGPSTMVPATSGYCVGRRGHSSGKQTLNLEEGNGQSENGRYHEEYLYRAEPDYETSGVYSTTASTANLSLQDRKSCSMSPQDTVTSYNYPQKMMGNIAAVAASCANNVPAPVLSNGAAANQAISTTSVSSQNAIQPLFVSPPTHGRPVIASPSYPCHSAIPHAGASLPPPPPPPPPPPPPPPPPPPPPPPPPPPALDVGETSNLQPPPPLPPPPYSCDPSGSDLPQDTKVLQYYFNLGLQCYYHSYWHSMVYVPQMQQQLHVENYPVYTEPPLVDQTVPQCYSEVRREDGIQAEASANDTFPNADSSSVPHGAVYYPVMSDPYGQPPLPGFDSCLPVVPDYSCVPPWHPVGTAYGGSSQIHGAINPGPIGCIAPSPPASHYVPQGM
Method in brief: (§1)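 Triplicate samples of HEK293T lysate, 495 µg each, received fragment at 200 µM or vehicle for 3 h, followed by Biotin-Ahx-Ub-VS (0.5 µM final) for 1 h. After NeutrAvidin enrichment of labelled DUBs and LysC/trypsin digestion, peptides were run by diaPASEF LC-MS/MS. The values are average log2 fragment/vehicle ratios from global-median-normalised Spectronaut label-free quantities, tested by unpaired t-test on proteins having ≥2 unique peptides.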

ATXN3 = ATXN3 (UniProt P54252)
Method in brief: as §1

BAP1 = target: T2, BAP1 (UniProt Q92560)
T2 sequence (whole entry): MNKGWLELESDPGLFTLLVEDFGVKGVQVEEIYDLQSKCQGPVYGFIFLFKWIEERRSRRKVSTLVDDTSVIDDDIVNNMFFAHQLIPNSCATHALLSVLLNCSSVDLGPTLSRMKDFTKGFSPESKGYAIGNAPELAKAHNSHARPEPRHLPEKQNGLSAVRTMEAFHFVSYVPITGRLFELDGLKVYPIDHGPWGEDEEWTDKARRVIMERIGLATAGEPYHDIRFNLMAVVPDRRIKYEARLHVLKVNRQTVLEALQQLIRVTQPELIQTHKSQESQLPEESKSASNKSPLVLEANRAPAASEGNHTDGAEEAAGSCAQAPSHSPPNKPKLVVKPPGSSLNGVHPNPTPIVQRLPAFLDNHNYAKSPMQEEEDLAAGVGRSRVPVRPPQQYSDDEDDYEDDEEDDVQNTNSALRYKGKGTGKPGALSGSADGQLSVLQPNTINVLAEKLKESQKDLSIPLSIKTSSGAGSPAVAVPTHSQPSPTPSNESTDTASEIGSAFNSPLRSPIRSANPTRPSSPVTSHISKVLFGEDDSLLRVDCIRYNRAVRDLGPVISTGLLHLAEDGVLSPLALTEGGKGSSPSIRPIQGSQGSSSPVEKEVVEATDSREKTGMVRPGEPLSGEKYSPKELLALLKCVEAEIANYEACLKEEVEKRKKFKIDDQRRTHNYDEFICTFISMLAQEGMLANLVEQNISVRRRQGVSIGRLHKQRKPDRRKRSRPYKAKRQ
Method in brief: as §1

EIF3F = EIF3F (UniProt O00303)
Method in brief: as §1

EIF3H = EIF3H (UniProt O15372)
Method in brief: as §1

FAM105A = target: T3, FAM105A (UniProt Q9NUU6)
T3 sequence (whole entry): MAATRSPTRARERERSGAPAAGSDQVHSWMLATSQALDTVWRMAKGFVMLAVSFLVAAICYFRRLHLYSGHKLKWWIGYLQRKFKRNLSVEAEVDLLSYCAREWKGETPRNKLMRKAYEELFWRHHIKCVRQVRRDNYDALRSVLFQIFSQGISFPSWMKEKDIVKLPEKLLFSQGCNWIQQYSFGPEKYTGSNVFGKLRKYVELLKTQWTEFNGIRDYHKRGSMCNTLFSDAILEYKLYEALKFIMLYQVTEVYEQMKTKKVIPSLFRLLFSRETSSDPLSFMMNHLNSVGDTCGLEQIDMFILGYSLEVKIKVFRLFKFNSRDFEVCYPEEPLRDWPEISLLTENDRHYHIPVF
Method in brief: as §1

OTUB1 = OTUB1 (UniProt Q96FW1)
Method in brief: as §1

OTUD4 = target: T4, OTUD4 (UniProt Q01804)
T4 sequence (whole entry): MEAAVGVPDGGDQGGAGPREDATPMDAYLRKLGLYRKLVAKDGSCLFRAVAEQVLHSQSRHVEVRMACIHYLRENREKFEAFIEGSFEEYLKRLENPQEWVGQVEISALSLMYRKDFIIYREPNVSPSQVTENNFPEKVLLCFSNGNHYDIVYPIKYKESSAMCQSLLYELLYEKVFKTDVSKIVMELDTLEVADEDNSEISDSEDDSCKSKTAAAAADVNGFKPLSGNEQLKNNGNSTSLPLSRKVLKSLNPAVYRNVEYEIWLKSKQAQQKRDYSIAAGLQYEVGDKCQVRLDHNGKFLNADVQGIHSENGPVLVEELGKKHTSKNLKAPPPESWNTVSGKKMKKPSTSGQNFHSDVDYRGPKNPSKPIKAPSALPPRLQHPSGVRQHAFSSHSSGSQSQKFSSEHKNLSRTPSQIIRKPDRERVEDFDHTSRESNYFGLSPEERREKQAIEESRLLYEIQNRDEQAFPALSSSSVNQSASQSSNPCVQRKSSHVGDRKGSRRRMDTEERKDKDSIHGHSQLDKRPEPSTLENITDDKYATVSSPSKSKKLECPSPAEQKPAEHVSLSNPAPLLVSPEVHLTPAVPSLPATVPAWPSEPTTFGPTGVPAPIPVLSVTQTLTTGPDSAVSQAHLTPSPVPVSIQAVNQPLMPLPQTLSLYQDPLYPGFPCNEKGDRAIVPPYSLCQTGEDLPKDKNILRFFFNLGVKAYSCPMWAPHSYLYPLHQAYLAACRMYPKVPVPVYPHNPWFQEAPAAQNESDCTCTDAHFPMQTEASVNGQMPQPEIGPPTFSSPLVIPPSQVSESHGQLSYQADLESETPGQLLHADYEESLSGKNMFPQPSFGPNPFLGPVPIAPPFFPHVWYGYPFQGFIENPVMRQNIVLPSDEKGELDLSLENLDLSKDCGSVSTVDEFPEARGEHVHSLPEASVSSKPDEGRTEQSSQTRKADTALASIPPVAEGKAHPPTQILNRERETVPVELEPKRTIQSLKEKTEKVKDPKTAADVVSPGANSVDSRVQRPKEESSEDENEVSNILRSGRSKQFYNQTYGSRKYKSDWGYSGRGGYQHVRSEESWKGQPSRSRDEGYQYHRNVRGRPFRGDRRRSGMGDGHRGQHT
Method in brief: as §1

OTUD5 = target: T5, OTUD5 (UniProt Q96G74)
T5 sequence (whole entry): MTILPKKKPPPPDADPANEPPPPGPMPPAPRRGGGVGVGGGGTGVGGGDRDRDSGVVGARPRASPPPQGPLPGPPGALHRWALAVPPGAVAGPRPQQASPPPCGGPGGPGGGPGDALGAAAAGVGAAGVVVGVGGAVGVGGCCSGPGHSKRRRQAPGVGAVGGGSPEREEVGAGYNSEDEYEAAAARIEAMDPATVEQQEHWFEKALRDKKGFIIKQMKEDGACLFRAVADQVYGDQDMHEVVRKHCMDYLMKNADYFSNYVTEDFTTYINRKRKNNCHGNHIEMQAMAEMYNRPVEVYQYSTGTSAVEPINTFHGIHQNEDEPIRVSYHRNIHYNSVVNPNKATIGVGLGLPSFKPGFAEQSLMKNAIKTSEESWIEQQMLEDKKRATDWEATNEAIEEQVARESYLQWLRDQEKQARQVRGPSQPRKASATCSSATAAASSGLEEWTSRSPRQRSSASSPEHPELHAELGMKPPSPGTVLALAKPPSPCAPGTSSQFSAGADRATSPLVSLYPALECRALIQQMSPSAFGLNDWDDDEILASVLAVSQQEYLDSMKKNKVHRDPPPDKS
Method in brief: as §1

Measured: log2 ratio of Biotin-Ahx-Ub-VS probe labelling

Chain of ATXN3 (P54252 whole entry): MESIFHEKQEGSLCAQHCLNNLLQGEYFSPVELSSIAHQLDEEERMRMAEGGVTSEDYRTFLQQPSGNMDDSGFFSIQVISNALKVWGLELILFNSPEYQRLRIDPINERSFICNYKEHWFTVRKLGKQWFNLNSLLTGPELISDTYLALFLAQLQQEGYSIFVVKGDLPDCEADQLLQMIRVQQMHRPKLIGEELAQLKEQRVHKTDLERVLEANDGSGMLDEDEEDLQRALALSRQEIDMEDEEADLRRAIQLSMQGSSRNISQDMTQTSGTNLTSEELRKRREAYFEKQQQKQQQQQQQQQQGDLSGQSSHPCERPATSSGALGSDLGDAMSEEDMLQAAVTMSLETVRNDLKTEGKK
Chain of EIF3H (O15372 whole entry): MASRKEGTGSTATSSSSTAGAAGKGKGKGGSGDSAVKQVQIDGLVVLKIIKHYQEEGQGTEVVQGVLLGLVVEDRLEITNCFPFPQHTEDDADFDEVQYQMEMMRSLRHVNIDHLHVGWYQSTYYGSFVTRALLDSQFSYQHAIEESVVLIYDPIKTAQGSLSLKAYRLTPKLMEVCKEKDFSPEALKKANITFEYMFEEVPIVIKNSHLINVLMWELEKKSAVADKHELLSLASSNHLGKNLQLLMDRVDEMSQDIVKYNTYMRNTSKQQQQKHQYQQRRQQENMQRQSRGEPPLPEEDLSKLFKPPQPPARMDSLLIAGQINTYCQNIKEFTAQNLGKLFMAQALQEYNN
Chain of OTUB1 (Q96FW1 whole entry): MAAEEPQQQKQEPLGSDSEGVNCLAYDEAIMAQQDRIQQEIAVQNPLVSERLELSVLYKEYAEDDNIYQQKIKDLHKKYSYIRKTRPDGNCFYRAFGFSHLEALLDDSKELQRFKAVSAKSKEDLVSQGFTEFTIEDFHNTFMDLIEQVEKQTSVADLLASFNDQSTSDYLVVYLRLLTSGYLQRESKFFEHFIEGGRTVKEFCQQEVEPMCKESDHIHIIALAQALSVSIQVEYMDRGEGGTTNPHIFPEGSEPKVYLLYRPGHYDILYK
Chain of EIF3F (O00303 whole entry): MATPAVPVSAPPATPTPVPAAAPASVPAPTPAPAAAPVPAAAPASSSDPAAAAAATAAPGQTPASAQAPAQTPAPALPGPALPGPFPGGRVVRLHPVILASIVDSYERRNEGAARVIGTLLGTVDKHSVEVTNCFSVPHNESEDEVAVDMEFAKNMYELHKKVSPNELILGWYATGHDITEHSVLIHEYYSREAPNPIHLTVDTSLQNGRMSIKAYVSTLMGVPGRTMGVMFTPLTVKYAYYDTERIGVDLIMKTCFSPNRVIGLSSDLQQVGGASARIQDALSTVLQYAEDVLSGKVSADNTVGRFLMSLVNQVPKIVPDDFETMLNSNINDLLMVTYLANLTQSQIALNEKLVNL

O=C(CCl)N1CCOC2(CCC2)C1
inactive: ALG13 -0.352 | ATXN3 -0.0796 | BAP1 -0.352 | EIF3F -0.125 | EIF3H 0.226 | FAM105A -0.0758 | OTUB1 -0.141 | OTUD4 -0.57 | OTUD5 -0.148
